Screens as filed in PubChem BioAssay.
Most compounds without a hit are left out; they make up all but 3.2% or so of the library.
IL2 activator: activators of IL-2; IL-2 activation reporter assay, cell-based qHTS; stimulated with anti-CD3/CD4/CD28 beads; in transgenic mouse T cells; activation, % (series mostly up to about 46 µM); 0.065% of 360,000 active; AID 652025; in the data active = activation above about 50%; inconclusive = mostly about 30% to 49%; also: 0% is about no effect
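Unstimulated transgenic mouse T cells, 750 per well, received compound and, after 60 minutes, anti-CD3/anti-CD4 bead plus anti-CD28 stimulation. EGFP and DsRed were quantified after 18 hours.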
p53 reactivator: mutant p53 re-activation in reporter cells. 0.063% of 320,000 active. H1299 p53-A138V BP100-luciferase reporter, luminescence, 24 h. Potency, µM (top dose mostly 92.2 µM), for inactives: top-dose activity change, positive = activation, most hits filed as activators. AID 504706; also: potency is read from the fitted curve at half-maximal effect; % of control where 0% means no effect; nearly all actives have a fitted effect of over 45% in size
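H1299 (p53-null), stable ts p53-A138V + BP100-Luc; 1000 cells/well, Opti-MEM/10% FBS; cpd 4 pt, 1:5; 24 h, 37 deg C, 5% CO2; detection reagent 10 min RT; luminescence.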
Nrf2 inh: Nrf2 pathway inhibition. Potency, µM (highest dose often 46 µM), inactives show at the highest dose activity change, negative = inhibition, most hits filed as inhibitors. A549 ARE-Fluc reporter, luciferase luminescence, 18-24 h. 2.1% of 360,000 active; also: potency is read from the fitted curve at half-maximal effect; % is scaled to controls: 0 for no effect and ±100 for the full control effect; nearly all actives have a fitted effect of over 60% in size
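Concentration-response testing used A549 ARE_Fluc cells at 5000 cells/well. Following an 18-24 h compound incubation, viability was read by fluorescence (Ex 405/Em 525) and luciferase output by luminescence.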
BRCA1 expr up: increases BRCA1 expression. 1.1% of 380,000 active. MCF7-BRCA1-FFLuc reporter, luminescence, 48 h; response scale: scaled: vehicle 0%, 10 µM genistein 100%. Potency, µM (series often up to 46.1 µM), for inactives: top-dose activation, actives largely listed as activators. AID 624202; also: potency is read from the fitted curve at half-maximal effect; nearly all actives have a fitted effect of over 80% in size
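Cells: MCF7-BRCA1-FFLuc, 2000/well. Exposure: 48 h, 37 °C, 5% CO2. Read: luminescence, 15 min post-substrate. Controls: genistein 10 microM (maximal activation), DMSO (neutral).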
A549 viability: A549 cytotoxicity, counter-screen for Nrf2 inhibitors | A549 ARE-Fluc cells, CellTiter-Fluor viability, 18-24 h | AID 504648 | Potency, µM (titrated, usually from 46 µM), for the others: top-dose activity change, negative = cytotoxicity, hits mostly inhibitors | 0.16% of 390,000 active; also: potency is read from the fitted curve at half-maximal effect; % is scaled to controls: 0 for no effect and ±100 for the full control effect
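A549 ARE-Fluc cells in 5% FBS OPTI-MEM, 5000 cells/well, rested 2 h then exposed to compounds in concentration-response for 18-24 h at 37 °C. Viability by CellTiter-Fluor fluorescence (Ex 405/Em 525) after 30 min; luciferase luminescence (BugLite, 15 min, RT) read afterwards.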
Nrf2 activator: activates Nrf2 signaling. AREc32 ARE-luciferase reporter (MCF7-derived line), luminescence, 24 h. Potency, µM (highest dose often 46.1 µM), inactives show at the highest dose activation, hits mostly activators. 0.31% of 410,000 active. AID 624171; also: potency is read from the fitted curve at half-maximal effect; % of control where 0% means no effect; nearly all actives have a fitted effect of over 65% in size
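ARE-driven firefly luciferase activity in AREc32 cells measured after a 24 hr compound exposure at 37 deg C, using Steady-Glo reagent and a 30 min room-temperature hold.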
* = called active by the depositor; ? = inconclusive; . = no result shown; [ ] = remark or other dose. Unless noted, calls follow the shape of the dose curve; as a rule, active = well fitted curve in the direction sought with a large enough effect; inconclusive = small, poorly fitted or top-dose-only effect, or another doubt; inactive = no such curve, though single readings can be large; an effect the other way counts as inactive or inconclusive.

SMILES	IL2 activator	p53 reactivator	Nrf2 inh	BRCA1 expr up	A549 viability	Nrf2 activator
Cn1c(=NC(=O)C2CCCCC2)sc2cc([N+](=O)[O-])ccc21	2	1%	?	18%	-8%	25%
CSc1ccccc1NC(=O)Nc1ccc(Cl)cc1	2	29%	7.3µM*	-52%	23%[1.84 µM]	5%
OC(c1ccccc1)c1ncc(-c2ccccc2Cl)[nH]1 (configuration not stated)	1	.	.	10µM*	.	4%
Cc1cc(N2CCC(C(=O)Nc3ccc(F)cc3F)CC2)n2nc(C)c(-c3ccc(Cl)cc3)c2n1	.	.	8%	15%	-7%	0%
COC(=O)c1cc2sc(C)cc2n1CC(=O)Nc1ccc(C)c(C)c1	.	.	0%	.	-5%	0%
CCOc1ccc(C(=O)Nc2ccc(Cl)cn2)cc1Cl	0	7%	?	6.3µM*	3%	1%
Cc1csc2nc(CCNS(=O)(=O)c3ccc(F)cc3)cn12	.	.	.	.	-4%	0%
CN(C)S(=O)(=O)N1CCN(S(=O)(=O)c2ccc(F)cc2)CC1	2	-1%	6%	4%	-17%[1.84 µM]	-1%
O=C(NCC(=O)N1CCN(S(=O)(=O)c2ccc3c(c2)OCCO3)CC1)c1ccccc1Cl	0	-1%	12µM*	27%	-3%	4%
CCC1=C(c2ccc(C)cc2)S(=O)(=O)N=C1N1CCC(C(=O)Nc2ccccc2C(=O)OC)CC1	.	.	?	.	-1%	6%
CN(Cc1cccc(Cl)c1Cl)C(=O)c1cccc(S(=O)(=O)N2CCN(Cc3ccccc3)CC2)c1	-4	.	13µM*	-64%	-16%	-1%
O=C(Nc1cccc([N+](=O)[O-])c1)NC1CCCCCCC1	-3	14%	-76%	6.3µM*	?	8%
COC(=O)c1ccc(COC(=O)c2ccccc2OC)cc1	-1	22µM*	-9%	-5%	-3%	3%
c1ccc(-c2csc3ncnc(Sc4nnnn4-c4ccccc4)c23)cc1	.	.	.	-55%	.	.
COc1ccc(-c2cc(C(F)(F)F)nc(SCCC(=O)Nc3ccc(F)cc3F)n2)cc1	.	.	11%	0%	0%	-1%
O=C(Nc1ccc(N2CCOCC2)cc1Cl)C1CCN(C(=O)OCc2ccccc2)CC1	0	2%	?	30%	0%	3%
Cc1ccc(-n2nc(C)c3c(C)cc(=O)n(CC(=O)Nc4ccc(Br)cc4F)c32)cc1	.	.	?	.	4%	0%
O=C(NCc1ccccn1)Nc1ccc(Br)cc1Cl	1	9%	2%	11µM*	7%	2%
Cc1ccccc1NC(C)C(=O)N/N=C/c1ccccc1OCc1cccc(Br)c1 (configuration not stated)	0	12%	15µM*	-84%	-25%	0%
Nc1nc2sc3c(c2cc1C(=O)NCC(=O)O)CCCC3	-1	-10%	8.2µM*	-35%	4%	-1%
COc1ccc2[nH]c3c(c2c1)CCN1C(=O)C(CC(=O)NCCc2ccccn2)C[C@H](C(=O)N2CCCCC2)[C@@]31CCc1ccccc1 (some centres not stated)	-1	0%	21µM*	-32%	-27%	0%
CN(C)c1ccc(-c2cc(C3C4C=CCCC4(C)C(=O)N3Cc3ccccc3)ccc2F)cc1 (configuration not stated)	.	.	-22%	.	2%	.
COc1ccc(C(=O)C2C(=O)C(=O)N(Cc3ccco3)C2c2cccs2)cc1 (configuration not stated)	.	.	3%	15%	-2%	.
O=S(=O)(c1ccc2c(c1)OCCO2)N1CCN(S(=O)(=O)c2cccc3cccnc23)CC1	.	.	12%	.	9%	.
O=[N+]([O-])c1ccc(S(=O)(=O)Nc2ccncc2)cc1	0	.	-12%	-17%	4%	0%
SMILES	IL2 activator	p53 reactivator	Nrf2 inh	BRCA1 expr up	A549 viability	Nrf2 activator
COc1ccc(CNC(=O)Cn2cccc2C(=O)c2ccccc2)cc1	-3	?	?	11µM*	0%	0%
CN(C)CCCNc1ncnc2ccc(-c3ccc4c(c3)OCO4)cc12	.	.	?	.	11%	.
O=C(c1ccc(-c2ccccc2Cl)o1)N1CCC1	0	29%	?	2.8µM*	-1%	3%
Nc1n[nH]c(N)c1N=Nc1ccc(Cl)cc1	0	?	29%	43%	-20%	2%
COc1ccc(N=c2scc(-c3ccc(OC)cc3)n2CCO)cc1	-2	14%	18µM*	-24%	-24%	2%
CCC(=O)N1c2ccccc2CC1C(=O)NCCc1ccccc1C (configuration not stated)	.	.	.	.	2%	0%
Cc1cc(C)cc(-n2ccnc2SCC(=O)Nc2nnc(C)s2)c1	.	.	.	-45%	-14%	0%
O=C(Nc1ccccc1F)c1cnc(N2CCCCC2)c2ccccc12	.	.	.	.	10%	5%
C=CC[C@H](CC(=O)N(CCO)Cc1ccccc1)C(=O)N[C@@H](COC(=O)[C@@H](CC=C)Cc1ccc(F)cc1)Cc1c[nH]c2ccccc12	0	7%	18µM*	-66%	?	-2%
CCOC(=O)C1=C(CN2CCN(c3cccc(OC)c3)CC2)NC(=O)NC1c1ccc(OC)cc1 (configuration not stated)	.	.	-5%	.	-17%	0%
Nc1c(C(=O)Nc2ccc(Cl)cc2)sc2nc(N3CCOCC3)c3c(c12)CCCC3	-1	3%	?	20%	-1%	6%
O=c1[nH]ncc(N/N=C\c2ccncc2)c1Cl	1	0%	13%	-29%	2%	6%
CCOC(=O)c1ccc(N2C(=O)c3n[nH]c(-c4ccco4)c3C2c2ccc(OCC)cc2)cc1 (configuration not stated)	.	.	18µM*	.	?	-4%
Cc1ccc(/C=C2\SC(=S)N(CCCC(=O)Nc3ccccn3)C2=O)cc1	-5	-11%	2.3µM*	-88%	?	-2%
